# Compound activity (PubChem)
# Most compounds without a hit are left out; they make up all but 1.7% or so of the library.
# MT1-MMP txn act = activates MT1-MMP transcription; HT1080 MT1-MMP promoter luciferase reporter, luminescence, overnight; active compounds read high; activation factor at 10 µM; 86,000 tested, 0.16% active;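 active = activation factor of at least 2 for MT1-MMP transcription at 10 µM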
# Smad3 FoxH1 inh = inhibitors of human Smad3 transcription factor binding | TR-FRET Smad3/Dy647-FoxH1 peptide binding, europium anti-His | inhibition, % at 25 µM | 88,000 tested, 0.29% active | P84022 | AID 630;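 active = compounds that reduce the energy-transfer binding signal between the protein and its labelled peptide by more than half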;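 note: 0% = Smad3 plus labelled peptide maximal FRET and 100% = peptide-only background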
# Target sequence (P84022 whole entry, looked up): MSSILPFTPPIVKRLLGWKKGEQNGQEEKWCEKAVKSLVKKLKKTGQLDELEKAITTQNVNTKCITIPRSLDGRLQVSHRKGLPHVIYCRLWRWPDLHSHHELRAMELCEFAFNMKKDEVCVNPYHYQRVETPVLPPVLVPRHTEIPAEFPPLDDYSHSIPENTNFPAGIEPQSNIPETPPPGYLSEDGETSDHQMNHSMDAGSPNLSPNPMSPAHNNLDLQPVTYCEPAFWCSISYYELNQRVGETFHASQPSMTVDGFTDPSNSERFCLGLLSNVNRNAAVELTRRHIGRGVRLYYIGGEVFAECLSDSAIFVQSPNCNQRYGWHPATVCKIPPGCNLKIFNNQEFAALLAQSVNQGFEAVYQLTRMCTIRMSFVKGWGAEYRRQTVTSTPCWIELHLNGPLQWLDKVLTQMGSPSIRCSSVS
# Measles CPE = protection of cells from measles virus; Measles virus-infected cells, CPE protection, absorbance; protection (pct of control), % at 4 µM; 140,000 tested, 1.5% active; AID 841; in the data active = protection mostly above about 24%, no sharp cut-off; inactive = mostly below about 26%
# * hit, by the source's call; nt = no result given.
SMILES,MT1-MMP txn act,Smad3 FoxH1 inh,Measles CPE
O=C(O)CC[C@@]1(c2ccccc2)NC(=O)NC1=O,nt,-5,nt
COc1ccc(CCNC(=O)CN2CCCc3ccccc32)cc1OC,1.3,-16,45*
COc1ccc2c(C)cc(Sc3nnnn3-c3ccccc3)nc2c1,nt,nt,53*
Cc1cn([C@@H]2C[C@H](N=[N+]=[N-])[C@H](CO)O2)c(=O)[nH]c1=O,nt,-4,nt
CCOC(=O)C1=NNC2(c3ccc(Cl)cc3)C(=O)N(c3ccc(C)cc3)C(=O)C12 (stereo not given),nt,nt,16
O=C(O)[C@@H]1[C@H](C(=O)O)[C@@H](C(=O)O)C[C@H]1C(=O)O,nt,11,nt
O=C(NCC1CCCO1)c1c(O)c2cccc3c2n(c1=O)CCC3 (stereo not given),nt,nt,6
Cc1nc(Nc2ccccc2)[nH]c(=O)c1CCC(C)C,1.1,1,18
CSc1ccc(-c2nnn(Cc3ccccn3)n2)cc1,2*,4,3
CC(C)C(=O)NCCc1c[nH]c2ccccc12,nt,nt,6
Cc1ccccc1NC(=O)c1ccc(CN2CCC(Cc3ccccc3)CC2)cc1,nt,nt,51*
COC(=O)C1=C(NC(=O)CCCCl)CCS1,nt,nt,50*
c1ccc(-c2cnc(-c3ccc(-c4ncc(-c5ccccc5)o4)cc3)o2)cc1,nt,8,nt
Cc1nc(-c2ccccc2)cc(N2CCCC2)n1,1.1,nt,33*
Cc1cc(N/C=C\c2nnnn2-c2ccc(F)cc2)no1,nt,nt,34*
CCC1=C2CC[C@H]3C(=O)N(C)C(=O)[C@H]3[C@H]2[C@@]2(Cc3ccccc3)C(=NCCc3c[nH]c4ccccc34)OC(=O)N2C1=O,1.1,nt,nt
O=C(Nc1nnc(CCS(=O)(=O)c2ccc3ccccc3c2)s1)c1ccc([N+](=O)[O-])cc1,nt,nt,3
CC(C)=CC(=O)Nc1nnc(C)s1,1.3,-5,38*
CCOC(=O)N1CCN(C(=O)c2ccc3c(=O)n(Cc4ccc(Cl)cc4)c(=S)[nH]c3c2)CC1,1.2,-2,19
CC1=NN(c2ccccc2)C(=O)/C1=C\C=C1\N(C)c2ccccc2C1(C)C,nt,nt,59*
O=C(NCc1ccc2c(c1)OCO2)c1c[nH]c2ccc(S(=O)(=O)N3CCOCC3)cc2c1=O,1.1,4,4
CC1=C(C(=O)OCc2ccccc2)C(C2CC2)NC(=O)N1CCCCCC(=O)O (stereo not given),1.8,nt,nt
C=CCNc1nc(N2CCCCC2)c(C#N)c2c1CN(Cc1ccccc1)CC2,0.9,3,61*
CC(C)(CN)CN,nt,-4,nt
CN1C(=O)C2(Oc3ccccc3C3CC(c4ccccc4)=NN32)c2ccccc21 (stereo not given),nt,nt,7
SMILES,MT1-MMP txn act,Smad3 FoxH1 inh,Measles CPE
Cc1ccnc(NC(=O)CCC2COc3ccccc3O2)c1 (stereo not given),1.3,-1,41*
COc1ccc(-n2ncc3c(Nc4cccc(C)c4)ncnc32)cc1,1.2,-2,38*
O=C(CCSc1ccc(Cl)cc1)c1cccs1,nt,nt,35*
Cc1ccsc1/C=N/NS(=O)(=O)c1ccc([N+](=O)[O-])cc1,nt,nt,21
CCCCC(=O)NC1=C(C(=O)OC)SCC1,nt,nt,9
COc1ccc2c(c1)O[C@H](c1ccc3c(c1)OCO3)[C@@H](O)C2=O,nt,nt,27*
Cc1cc(Cl)ccc1OCC(=O)NCc1ccncc1,1.1,-2,48*
CCCCOC(=O)CSc1nc(N)c(C#N)c(-c2ccc(OC)cc2)c1C#N,1.2,3,5
Cc1cc(C2=NNC(=NC3CC3)SC2)c(C)n1-c1c(C)n(C)n(-c2ccccc2)c1=O,nt,nt,11
O=C(CCc1nc2ccccc2c(=O)[nH]1)Nc1ccc(Cl)c(Cl)c1,nt,nt,31*
CCOC(=O)c1c(-c2ccc(C)cc2)csc1NC(=S)NC(=O)c1ccccc1,nt,nt,21
COC(=O)c1c(-c2ccccc2)csc1NC(=O)c1c(-c2ccccc2)noc1C,nt,nt,38*
O=C(CNC(=O)c1cc2ccccc2o1)NCc1cccs1,1.1,7,6
CCOC(=O)N1CCN(CC(O)COc2ccccc2C(C)CC)CC1 (stereo not given),1.2,2,4
O=C(NCc1cccs1)O[C@H]1C[C@H]2CC[C@@H]1C2,nt,3,nt
CC(=O)O[C@H]1CC[C@@]2(C)C(=CC[C@@H]3[C@H]4CC[C@@H](c5cc(C(F)(F)F)n(C(C)=O)n5)[C@]4(C)CC[C@H]32)C1,nt,-6,nt
Cc1cccc(NC(=S)NCc2ccc(F)cc2)c1,nt,nt,4
CC(=O)c1cccc(NC(=O)CN(c2ccccc2F)S(C)(=O)=O)c1,1.3,-1,8
NCOC(=O)Cc1ccc(Br)cc1,nt,73*,nt
COc1ccc(N(CC(=O)NC(C)C)S(=O)(=O)c2ccc(NC(C)=O)cc2)cc1,nt,nt,9
COc1ccccc1N1CCN(Cc2ccsc2)CC1,1,10,19
CCC(=O)Nc1nonc1-c1nc2ccccc2n1Cc1ccccc1,nt,-6,10
N=C(N)SCC(=O)O,nt,-5,nt
